# Data from PubChem BioAssay (NCI).
# Compounds without any hit were thinned out: in the full panel of roughly 83,000, 20% have a hit.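 Results are percent growth after 48 hours of single-concentration exposure. 100 means growth as in untreated cells, lower positive values show inhibition; negative values down to -100 show cell death.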 Unmarked numbers belong to inactive results. Activity calls are given as the source filed them. Rule for the calls: active = growth percent below 10; inactive = the rest.
# Tests used:
# Assay in all cases: NCI-60 one-dose screen, 48 h (100 = growth as untreated, 0 = no growth, -100 = all killed)
# Settings in all cases: 10 µM unless noted
# NCI-H23 lung = tested on: NCI-H23 lung
# NCI-H226 lung = tested on: NCI-H226 lung
# NCI-H322M lung = tested on: NCI-H322M lung
# HOP-62 NSCLC = tested on: HOP-62 NSCLC
# NCI-H460 lung = tested on: NCI-H460 lung
# HOP-92 NSCLC = tested on: HOP-92 NSCLC
# NCI-H522 lung = tested on: NCI-H522 lung
# A549/ATCC NSCLC = tested on: A549/ATCC NSCLC
# 786-0 renal = tested on: 786-0 renal
Compound,growth (NCI-H23 lung),growth (NCI-H226 lung),growth (NCI-H322M lung),growth (HOP-62 NSCLC),growth (NCI-H460 lung),growth (HOP-92 NSCLC),growth (NCI-H522 lung),growth (A549/ATCC NSCLC),growth (786-0 renal)
O=C(CC12CC3CC(CC(C3)C1)C2)NCCOCCOCCNC(=O)c1cc2c(o1)C(=O)c1ccccc1C2=O,-52.9% (active),-71.7% (active),-90.2% (active),-58.3% (active),-72.6% (active),-8.25% (active),-49.5% (active),-61.7% (active),-29.1% (active)
Cc1ccc(NSc2ccccc2[N+](=O)[O-])cc1,44.6%,65.5%,38.6%,24.8%,14.7%,37.7%,12.7%,20.5%,40.2%
N#Cc1cnn2c(-c3ccc(Cl)cc3)nc(NCCc3ccccc3)nc12,85.2%,105%,83.5%,84.9%,99%,92.6%,74.4%,93.3%,92.5%
O=C(CCCCCCCn1cc(-c2cccnc2)nn1)Nc1ccccc1-c1ccccc1,63.6%,55.4%,65.3%,61.1%,29.3%,96.5%,27.5%,36.9%,53.4%
CN(CCCCCCCCNc1ccnc2ccccc12)Cc1ccc(-c2ccc(-c3ccc(C#N)cc3)s2)cc1,21.1%,-66.9% (active),-66% (active),-11.2% (active),-76.3% (active),44.8%,-62.9% (active),-60.7% (active),-89.8% (active)
CN1CCN(CCCOc2ccc3nc(Nc4cc(Cl)cc(Cl)c4)ccc3c2)CC1,-40.7% (active),-9.2% (active),-55.5% (active),-87.5% (active),-76.2% (active),-27% (active),-81.4% (active),-81% (active),-75.6% (active)
Nc1nc(Nc2ccc(Cl)cc2)nn1S(=O)(=O)c1ccc(-c2ccc(F)cc2)cc1,92%,84.4%,109%,84.3%,70.9%,75.7%,75.3%,71.9%,92.1%
CCCCOc1nc2ccc(Cl)cc2cc1/C=C/C(=O)/C=C1/CC(c2cc3cc(Cl)ccc3nc2OCCCC)Nc2ccccc2N1 (stereo not given),87.2%,90.8%,103%,94.8%,85%,77.3%,90.4%,94.2%,99.1%
O=[N+]([O-])c1ccc(-c2cc3c(Nc4ccc(OCc5cccc(Cl)c5)c(Cl)c4)ncnc3s2)cc1,78.7%,92.2%,82.4%,67.7%,32%,80.3%,49.9%,29.4%,88.3%
COc1cccc(CCC2CCCN(c3cc(C)nc(N)n3)C2)c1 (stereo not given),22.1%,55.9%,40%,59.4%,14.3%,23%,2.3% (active),29.1%,19%
CCN(CC)CCOC(=O)N1c2ccccc2Sc2ccccc21,104%,95.2%,89.7%,88.7%,103%,73.1%,68.7%,88.9%,91.4%
CCCCNC(=O)c1cc(NCc2cc(O)ccc2O)ccc1O,93.4%,106%,91.3%,84.4%,106%,67.7%,-55.7% (active),77.1%,80.4%
C[C@@H](C[C@H](CCOCc1cccnc1)c1ccccc1)c1cc2ccccc2o1,90.7%,80.2%,90.5%,81.8%,98.4%,84.9%,78.2%,90.2%,93.8%
Cl.Fc1c[c-]c(-c2ccccn2)c(F)c1.[Pt].c1ccc([PH+](c2ccccc2)c2ccccc2[PH+](c2ccccc2)c2ccccc2)cc1,-84.6% (active),-70% (active),-99.4% (active),-62.2% (active),-73.2% (active),-68% (active),-63% (active),-68.9% (active),-73.9% (active)
CCOC(=O)c1sc2ccc(NCc3nc[nH]c3C)cc2c1NC(=O)c1cc(OC)c(OC)c(OC)c1,85.7%,84.3%,91%,93.9%,92.6%,75.1%,84.8%,101%,84.8%
